Experimental data taken from the supplement of paper PMC11732987, “Enantioselective OTUD7B fragment discovery through chemoproteomics screening and high-throughput optimisation” (Communications Chemistry, 2025).

What was measured:
Assay in all cases: log2 ratio of Biotin-Ahx-Ub-VS probe labelling (fragment/DMSO); higher = less target engagement (more negative = stronger competition), active = hit call of the paper (q ≤ 0.05, log2 ratio ≤ -1)
Conditions in all cases: compound concentration: 200 uM; treatment time: 3 h
USP19 = molecular target: T1, USP19 (UniProt O94966)
T1 sequence (whole entry): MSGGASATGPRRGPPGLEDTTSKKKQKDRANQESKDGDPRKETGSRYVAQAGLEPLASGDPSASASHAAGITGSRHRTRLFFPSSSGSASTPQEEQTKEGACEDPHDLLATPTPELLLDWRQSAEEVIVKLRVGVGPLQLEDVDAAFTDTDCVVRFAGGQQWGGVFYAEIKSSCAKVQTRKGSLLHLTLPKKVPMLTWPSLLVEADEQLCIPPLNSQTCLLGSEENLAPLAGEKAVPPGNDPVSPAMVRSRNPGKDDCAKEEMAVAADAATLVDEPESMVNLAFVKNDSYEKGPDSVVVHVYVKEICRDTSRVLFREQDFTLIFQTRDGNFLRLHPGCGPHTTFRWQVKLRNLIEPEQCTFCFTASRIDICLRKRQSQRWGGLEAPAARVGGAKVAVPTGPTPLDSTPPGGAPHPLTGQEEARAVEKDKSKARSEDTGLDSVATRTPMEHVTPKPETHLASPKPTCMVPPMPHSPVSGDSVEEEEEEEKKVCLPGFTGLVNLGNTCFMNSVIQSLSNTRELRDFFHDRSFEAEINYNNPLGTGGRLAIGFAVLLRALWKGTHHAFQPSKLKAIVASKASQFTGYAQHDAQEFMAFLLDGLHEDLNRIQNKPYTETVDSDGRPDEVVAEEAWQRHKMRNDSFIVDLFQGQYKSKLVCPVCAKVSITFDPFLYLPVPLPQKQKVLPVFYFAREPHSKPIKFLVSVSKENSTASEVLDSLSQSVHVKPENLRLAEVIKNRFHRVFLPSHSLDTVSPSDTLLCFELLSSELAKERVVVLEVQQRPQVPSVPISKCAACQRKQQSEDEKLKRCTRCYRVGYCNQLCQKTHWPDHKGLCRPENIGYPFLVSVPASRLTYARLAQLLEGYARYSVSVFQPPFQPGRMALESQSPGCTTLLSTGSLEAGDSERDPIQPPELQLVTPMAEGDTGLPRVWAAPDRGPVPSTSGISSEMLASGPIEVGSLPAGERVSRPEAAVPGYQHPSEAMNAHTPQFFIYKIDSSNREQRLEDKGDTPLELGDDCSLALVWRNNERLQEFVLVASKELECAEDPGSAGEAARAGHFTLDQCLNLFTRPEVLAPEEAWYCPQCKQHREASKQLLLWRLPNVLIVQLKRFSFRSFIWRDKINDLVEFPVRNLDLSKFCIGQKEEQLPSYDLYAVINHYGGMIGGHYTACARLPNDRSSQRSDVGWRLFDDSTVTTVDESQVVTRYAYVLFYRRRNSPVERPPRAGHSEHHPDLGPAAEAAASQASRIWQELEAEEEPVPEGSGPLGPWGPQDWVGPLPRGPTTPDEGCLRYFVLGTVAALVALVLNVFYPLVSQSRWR
Procedure, shortened: (§1)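 HEK293T lysate (495 µg per sample, in Tris/CHAPS/IGEPAL buffer with protease inhibitors) was exposed in triplicate for 3 h to fragment at 200 µM or to vehicle, then to Biotin-Ahx-Ub-VS at 0.5 µM final for 1 h. Labelled DUBs were enriched on NeutrAvidin, digested with LysC and trypsin, and analysed by diaPASEF LC-MS/MS. Spectronaut label-free quantities were normalised to the global median, and values are average log2 ratios of fragment over vehicle from an unpaired t-test. Only proteins with ≥2 unique peptides were used.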

USP22 = molecular target: T2, USP22 (UniProt Q9UPT9)
T2 sequence (whole entry): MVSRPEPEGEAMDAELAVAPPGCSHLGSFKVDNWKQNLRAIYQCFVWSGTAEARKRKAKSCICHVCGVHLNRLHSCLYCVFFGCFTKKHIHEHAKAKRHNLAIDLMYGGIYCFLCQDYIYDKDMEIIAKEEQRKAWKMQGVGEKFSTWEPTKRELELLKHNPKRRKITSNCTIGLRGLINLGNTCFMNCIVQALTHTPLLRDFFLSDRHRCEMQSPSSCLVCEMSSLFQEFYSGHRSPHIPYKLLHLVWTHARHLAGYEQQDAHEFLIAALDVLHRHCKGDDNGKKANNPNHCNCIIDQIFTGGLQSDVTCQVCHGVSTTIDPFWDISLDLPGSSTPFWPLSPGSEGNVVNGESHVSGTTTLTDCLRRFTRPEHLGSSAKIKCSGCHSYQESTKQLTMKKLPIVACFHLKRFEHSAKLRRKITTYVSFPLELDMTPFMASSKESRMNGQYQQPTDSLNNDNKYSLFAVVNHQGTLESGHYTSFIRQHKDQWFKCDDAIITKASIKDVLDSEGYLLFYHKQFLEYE
Procedure, shortened: as §1

USP24 = USP24 (UniProt Q9UPU5)
Procedure, shortened: as §1

USP25 = molecular target: T3, USP25 (UniProt Q9UHP3)
T3 sequence (whole entry): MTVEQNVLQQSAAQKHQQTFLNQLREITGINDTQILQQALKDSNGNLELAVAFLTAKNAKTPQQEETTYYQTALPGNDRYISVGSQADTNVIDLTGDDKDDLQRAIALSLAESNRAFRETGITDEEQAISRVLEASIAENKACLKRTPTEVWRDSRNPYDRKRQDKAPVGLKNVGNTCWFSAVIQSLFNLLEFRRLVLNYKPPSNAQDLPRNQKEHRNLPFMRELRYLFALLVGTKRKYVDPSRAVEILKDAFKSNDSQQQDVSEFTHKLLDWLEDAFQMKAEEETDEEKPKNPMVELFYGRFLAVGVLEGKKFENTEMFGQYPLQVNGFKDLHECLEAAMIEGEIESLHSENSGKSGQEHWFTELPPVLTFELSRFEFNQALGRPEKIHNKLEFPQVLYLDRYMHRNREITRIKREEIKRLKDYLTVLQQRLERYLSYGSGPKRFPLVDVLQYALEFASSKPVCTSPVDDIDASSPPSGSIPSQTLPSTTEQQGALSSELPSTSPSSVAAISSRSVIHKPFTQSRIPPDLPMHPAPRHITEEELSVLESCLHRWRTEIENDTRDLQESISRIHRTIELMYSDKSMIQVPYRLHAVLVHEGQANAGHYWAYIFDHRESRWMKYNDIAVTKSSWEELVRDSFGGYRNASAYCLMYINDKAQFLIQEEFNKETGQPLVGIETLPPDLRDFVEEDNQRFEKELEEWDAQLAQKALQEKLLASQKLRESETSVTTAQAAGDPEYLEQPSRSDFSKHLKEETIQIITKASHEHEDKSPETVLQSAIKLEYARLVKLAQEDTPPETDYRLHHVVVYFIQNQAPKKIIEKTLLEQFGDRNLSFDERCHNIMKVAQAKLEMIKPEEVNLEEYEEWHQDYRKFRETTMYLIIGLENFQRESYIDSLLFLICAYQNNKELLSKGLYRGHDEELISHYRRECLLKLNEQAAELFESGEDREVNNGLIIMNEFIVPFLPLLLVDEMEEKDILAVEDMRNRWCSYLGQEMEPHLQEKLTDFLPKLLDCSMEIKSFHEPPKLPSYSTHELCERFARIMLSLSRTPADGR
Procedure, shortened: as §1

USP28 = molecular target: T4, USP28 (UniProt Q96RU2)
T4 sequence (whole entry): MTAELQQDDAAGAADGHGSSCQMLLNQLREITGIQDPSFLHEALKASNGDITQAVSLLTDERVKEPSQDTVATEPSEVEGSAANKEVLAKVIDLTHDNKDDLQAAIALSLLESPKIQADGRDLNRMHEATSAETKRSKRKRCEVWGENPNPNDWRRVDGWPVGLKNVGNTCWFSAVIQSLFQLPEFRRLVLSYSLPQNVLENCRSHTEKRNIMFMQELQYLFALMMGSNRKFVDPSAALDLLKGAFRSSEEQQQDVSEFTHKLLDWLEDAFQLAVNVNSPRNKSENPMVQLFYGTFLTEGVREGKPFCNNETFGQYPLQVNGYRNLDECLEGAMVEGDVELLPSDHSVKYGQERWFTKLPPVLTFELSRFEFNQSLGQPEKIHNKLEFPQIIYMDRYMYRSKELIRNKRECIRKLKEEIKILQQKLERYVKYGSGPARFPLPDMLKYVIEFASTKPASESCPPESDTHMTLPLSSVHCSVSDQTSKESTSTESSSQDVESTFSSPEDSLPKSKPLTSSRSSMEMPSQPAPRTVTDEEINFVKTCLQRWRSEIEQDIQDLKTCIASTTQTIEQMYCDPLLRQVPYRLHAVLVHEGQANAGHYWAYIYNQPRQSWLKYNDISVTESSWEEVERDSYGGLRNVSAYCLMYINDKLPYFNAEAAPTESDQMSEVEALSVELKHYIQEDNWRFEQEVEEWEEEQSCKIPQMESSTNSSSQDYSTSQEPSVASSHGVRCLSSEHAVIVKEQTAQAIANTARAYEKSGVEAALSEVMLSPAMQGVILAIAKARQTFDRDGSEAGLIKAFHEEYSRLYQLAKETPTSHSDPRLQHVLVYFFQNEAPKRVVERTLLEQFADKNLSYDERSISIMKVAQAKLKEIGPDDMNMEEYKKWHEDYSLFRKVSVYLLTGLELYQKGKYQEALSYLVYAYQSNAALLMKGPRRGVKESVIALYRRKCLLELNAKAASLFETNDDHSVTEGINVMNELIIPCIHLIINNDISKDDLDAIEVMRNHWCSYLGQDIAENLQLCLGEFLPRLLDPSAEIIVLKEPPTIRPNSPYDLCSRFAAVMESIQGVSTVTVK
Procedure, shortened: as §1

Measured: log2 ratio of Biotin-Ahx-Ub-VS probe labelling

Chain of USP24 (Q9UPU5 whole entry): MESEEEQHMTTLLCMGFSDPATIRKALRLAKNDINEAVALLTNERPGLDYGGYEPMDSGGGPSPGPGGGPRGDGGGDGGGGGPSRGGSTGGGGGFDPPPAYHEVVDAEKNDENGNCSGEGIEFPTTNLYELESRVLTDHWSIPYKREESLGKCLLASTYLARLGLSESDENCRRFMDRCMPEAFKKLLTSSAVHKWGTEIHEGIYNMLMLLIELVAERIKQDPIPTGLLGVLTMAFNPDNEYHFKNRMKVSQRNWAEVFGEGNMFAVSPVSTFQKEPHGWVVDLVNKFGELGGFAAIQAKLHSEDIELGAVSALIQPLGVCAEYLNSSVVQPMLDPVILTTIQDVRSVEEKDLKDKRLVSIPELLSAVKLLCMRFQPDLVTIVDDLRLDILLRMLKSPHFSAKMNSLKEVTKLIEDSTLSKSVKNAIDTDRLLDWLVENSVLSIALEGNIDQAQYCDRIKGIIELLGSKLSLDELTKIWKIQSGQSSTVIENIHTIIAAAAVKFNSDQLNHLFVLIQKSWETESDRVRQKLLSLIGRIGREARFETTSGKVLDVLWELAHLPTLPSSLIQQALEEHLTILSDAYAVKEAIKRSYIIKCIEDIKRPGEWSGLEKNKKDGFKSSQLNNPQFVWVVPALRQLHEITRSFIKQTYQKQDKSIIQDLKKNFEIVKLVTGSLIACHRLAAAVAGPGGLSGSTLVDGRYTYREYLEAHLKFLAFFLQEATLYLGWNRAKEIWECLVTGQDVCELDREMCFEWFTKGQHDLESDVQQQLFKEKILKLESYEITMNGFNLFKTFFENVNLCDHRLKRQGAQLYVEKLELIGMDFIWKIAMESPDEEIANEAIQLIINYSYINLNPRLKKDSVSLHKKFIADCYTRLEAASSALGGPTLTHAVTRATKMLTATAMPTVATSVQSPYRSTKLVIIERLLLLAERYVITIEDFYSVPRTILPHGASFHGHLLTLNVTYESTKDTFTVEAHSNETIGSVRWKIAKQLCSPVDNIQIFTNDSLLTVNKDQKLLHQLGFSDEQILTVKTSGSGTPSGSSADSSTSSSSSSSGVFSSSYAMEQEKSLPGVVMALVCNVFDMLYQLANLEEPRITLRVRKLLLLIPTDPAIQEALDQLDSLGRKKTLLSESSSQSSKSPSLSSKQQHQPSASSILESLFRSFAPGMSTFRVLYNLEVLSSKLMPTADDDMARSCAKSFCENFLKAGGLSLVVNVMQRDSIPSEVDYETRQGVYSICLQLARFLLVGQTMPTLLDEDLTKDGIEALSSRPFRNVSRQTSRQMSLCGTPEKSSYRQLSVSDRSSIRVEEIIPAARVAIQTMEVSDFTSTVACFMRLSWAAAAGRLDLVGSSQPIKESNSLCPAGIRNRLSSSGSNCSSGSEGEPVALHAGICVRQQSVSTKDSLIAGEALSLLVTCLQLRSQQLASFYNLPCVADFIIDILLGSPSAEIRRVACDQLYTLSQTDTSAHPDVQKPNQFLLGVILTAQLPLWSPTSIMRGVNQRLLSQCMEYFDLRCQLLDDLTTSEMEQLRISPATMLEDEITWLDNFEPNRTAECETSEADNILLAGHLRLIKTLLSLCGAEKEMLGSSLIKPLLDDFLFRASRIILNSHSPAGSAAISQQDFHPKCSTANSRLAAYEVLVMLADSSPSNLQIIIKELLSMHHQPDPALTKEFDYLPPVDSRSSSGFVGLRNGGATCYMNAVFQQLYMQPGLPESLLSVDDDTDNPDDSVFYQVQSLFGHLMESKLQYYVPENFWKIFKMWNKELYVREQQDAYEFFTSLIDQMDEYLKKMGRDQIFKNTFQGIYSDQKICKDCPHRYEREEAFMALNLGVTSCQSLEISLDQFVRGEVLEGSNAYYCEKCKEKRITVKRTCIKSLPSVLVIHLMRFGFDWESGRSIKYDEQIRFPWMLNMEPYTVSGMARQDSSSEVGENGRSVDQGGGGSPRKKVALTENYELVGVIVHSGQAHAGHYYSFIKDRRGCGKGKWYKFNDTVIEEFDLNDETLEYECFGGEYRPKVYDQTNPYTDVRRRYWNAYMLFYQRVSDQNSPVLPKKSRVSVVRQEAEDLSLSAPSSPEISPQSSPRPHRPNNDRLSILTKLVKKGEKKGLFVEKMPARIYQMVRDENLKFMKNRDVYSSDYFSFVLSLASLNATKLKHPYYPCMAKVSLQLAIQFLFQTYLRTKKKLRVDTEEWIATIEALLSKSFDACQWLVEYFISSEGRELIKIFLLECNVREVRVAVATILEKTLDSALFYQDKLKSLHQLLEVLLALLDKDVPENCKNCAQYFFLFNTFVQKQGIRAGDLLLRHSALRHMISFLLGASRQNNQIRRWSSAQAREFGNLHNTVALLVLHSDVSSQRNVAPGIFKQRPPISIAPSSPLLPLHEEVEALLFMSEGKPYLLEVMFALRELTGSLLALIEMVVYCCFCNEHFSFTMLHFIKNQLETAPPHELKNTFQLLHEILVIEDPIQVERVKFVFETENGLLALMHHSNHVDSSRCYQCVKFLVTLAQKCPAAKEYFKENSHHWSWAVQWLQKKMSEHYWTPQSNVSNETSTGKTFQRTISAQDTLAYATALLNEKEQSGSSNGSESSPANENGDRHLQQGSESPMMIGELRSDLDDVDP

O=C(CCl)N1CCC(c2noc3cc(F)ccc23)CC1
inactive: USP19 -0.49 | USP22 -0.492 | USP24 -0.986 | USP25 -0.302 | USP28 -0.607
